Laboratory results reported in the supplement of paper PMC11732987, “Enantioselective OTUD7B fragment discovery through chemoproteomics screening and high-throughput optimisation” (Communications Chemistry, 2025).
Values without a mark were called inactive.

Tests used:
Test in all cases: log2 ratio of Biotin-Ahx-Ub-VS probe labelling (fragment/DMSO); higher = less target engagement (more negative = stronger competition), active = hit call of the paper (q ≤ 0.05, log2 ratio ≤ -1)
Conditions in all cases: compound concentration: 200 uM; treatment time: 3 h
ALG13 = molecular target: T1, ALG13 (UniProt Q9NP73)
T1 sequence (whole entry): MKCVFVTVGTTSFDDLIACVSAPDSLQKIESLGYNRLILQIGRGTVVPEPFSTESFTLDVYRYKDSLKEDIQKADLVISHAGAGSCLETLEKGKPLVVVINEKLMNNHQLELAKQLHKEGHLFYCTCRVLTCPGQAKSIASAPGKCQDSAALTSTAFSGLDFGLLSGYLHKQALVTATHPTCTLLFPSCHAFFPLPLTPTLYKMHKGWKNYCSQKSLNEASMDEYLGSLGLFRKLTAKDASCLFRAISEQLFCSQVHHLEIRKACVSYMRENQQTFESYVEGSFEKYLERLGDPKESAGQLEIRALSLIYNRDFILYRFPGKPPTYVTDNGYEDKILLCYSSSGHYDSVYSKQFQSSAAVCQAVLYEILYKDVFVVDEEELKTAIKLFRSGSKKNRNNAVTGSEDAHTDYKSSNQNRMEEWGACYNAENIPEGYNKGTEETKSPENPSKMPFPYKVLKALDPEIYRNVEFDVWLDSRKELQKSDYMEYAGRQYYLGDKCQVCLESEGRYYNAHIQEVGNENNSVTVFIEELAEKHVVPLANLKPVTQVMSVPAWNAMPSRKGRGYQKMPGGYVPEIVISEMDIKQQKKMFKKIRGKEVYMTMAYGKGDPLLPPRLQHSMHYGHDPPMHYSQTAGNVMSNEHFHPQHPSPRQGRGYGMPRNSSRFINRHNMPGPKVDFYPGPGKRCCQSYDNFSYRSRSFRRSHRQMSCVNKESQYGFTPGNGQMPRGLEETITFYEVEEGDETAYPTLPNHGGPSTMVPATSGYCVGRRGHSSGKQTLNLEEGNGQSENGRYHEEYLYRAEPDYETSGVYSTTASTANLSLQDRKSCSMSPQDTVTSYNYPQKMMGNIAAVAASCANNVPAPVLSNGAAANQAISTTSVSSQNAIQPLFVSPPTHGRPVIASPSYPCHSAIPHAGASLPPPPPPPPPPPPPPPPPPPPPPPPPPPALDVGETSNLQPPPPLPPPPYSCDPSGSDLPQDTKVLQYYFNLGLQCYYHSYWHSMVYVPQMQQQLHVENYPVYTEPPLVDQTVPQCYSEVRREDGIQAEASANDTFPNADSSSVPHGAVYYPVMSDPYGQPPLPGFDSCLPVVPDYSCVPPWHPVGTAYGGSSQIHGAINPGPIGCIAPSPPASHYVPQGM
Summary of the method: (§1)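 HEK293T lysate (495 µg per sample, in Tris/CHAPS/IGEPAL buffer with protease inhibitors) was treated in triplicate with fragment at 200 µM or with DMSO for 3 h. It was then treated with Biotin-Ahx-Ub-VS (0.5 µM final) for 1 h. Labelled DUBs were NeutrAvidin-enriched, digested with LysC and trypsin, and run by diaPASEF LC-MS/MS. Spectronaut label-free quantities were global-median-normalised. Values are average log2 ratios fragment/DMSO by unpaired t-test, using proteins with ≥2 unique peptides.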

ATXN3 = ATXN3 (UniProt P54252)
ATXN3, sequence (P54252 whole entry): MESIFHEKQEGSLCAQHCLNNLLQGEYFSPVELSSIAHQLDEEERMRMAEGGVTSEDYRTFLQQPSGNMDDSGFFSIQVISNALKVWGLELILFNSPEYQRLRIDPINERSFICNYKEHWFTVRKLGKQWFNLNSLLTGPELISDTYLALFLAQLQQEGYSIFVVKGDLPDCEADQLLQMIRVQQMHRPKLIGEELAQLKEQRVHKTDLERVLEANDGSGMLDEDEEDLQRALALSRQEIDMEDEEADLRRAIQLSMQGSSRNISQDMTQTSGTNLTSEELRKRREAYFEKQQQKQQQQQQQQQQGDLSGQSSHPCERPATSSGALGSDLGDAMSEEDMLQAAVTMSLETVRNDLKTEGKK
Summary of the method: as §1

BAP1 = molecular target: T2, BAP1 (UniProt Q92560)
T2 sequence (whole entry): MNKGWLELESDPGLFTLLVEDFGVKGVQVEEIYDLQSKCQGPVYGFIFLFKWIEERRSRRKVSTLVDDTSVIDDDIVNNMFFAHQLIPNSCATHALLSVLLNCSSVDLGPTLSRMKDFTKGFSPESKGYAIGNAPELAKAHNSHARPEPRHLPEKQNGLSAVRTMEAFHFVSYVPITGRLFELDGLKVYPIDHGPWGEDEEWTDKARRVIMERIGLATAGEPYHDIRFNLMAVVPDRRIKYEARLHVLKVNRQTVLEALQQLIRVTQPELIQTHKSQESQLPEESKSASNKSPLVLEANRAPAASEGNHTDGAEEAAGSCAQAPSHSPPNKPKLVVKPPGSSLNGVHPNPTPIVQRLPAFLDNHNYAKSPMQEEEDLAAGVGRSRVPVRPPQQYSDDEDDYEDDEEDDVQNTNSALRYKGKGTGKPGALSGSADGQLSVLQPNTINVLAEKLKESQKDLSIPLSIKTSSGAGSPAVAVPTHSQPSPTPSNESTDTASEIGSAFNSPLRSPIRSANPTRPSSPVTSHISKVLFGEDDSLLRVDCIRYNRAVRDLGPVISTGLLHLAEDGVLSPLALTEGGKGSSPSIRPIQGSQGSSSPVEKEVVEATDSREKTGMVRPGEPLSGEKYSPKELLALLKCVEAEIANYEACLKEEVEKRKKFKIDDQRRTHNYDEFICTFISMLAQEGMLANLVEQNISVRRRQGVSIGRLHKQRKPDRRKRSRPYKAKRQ
Summary of the method: as §1

EIF3F = EIF3F (UniProt O00303)
EIF3F, sequence (O00303 whole entry): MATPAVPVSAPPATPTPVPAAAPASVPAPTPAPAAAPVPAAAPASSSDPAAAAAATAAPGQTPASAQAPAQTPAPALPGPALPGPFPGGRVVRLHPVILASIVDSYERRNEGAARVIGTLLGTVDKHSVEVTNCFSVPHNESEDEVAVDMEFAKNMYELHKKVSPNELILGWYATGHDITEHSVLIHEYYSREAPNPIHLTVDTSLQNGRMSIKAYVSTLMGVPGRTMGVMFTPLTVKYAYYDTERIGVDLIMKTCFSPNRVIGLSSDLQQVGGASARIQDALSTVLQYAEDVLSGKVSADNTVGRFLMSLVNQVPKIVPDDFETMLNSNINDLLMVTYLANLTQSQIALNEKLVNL
Summary of the method: as §1

EIF3H = EIF3H (UniProt O15372)
EIF3H, sequence (O15372 whole entry): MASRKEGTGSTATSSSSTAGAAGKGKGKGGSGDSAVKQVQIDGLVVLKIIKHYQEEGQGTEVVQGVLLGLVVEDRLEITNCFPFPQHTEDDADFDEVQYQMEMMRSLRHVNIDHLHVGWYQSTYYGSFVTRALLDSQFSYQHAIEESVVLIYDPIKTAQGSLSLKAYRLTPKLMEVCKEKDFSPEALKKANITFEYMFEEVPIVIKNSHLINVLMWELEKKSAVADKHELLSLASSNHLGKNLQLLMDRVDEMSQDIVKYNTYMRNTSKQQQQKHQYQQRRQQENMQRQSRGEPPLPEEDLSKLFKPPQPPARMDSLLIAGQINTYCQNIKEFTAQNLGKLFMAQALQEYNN
Summary of the method: as §1

FAM105A = molecular target: T3, FAM105A (UniProt Q9NUU6)
T3 sequence (whole entry): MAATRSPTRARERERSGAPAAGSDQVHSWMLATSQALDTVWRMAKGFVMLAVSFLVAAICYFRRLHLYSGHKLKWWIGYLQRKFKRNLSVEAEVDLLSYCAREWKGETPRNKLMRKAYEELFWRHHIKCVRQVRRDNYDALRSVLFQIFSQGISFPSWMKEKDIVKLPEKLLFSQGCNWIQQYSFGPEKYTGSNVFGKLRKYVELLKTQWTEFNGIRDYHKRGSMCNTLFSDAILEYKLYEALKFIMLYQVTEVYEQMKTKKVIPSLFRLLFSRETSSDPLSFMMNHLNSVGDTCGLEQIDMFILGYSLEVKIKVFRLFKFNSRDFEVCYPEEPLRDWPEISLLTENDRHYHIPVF
Summary of the method: as §1

OTUB1 = OTUB1 (UniProt Q96FW1)
OTUB1, sequence (Q96FW1 whole entry): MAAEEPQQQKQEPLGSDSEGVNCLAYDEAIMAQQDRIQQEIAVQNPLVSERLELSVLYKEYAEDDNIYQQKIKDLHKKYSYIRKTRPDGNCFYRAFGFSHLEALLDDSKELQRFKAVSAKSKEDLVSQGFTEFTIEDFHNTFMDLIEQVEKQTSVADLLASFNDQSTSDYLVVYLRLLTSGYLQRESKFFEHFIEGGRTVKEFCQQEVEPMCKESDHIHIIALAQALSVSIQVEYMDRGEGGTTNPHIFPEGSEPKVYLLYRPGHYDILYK
Summary of the method: as §1

OTUD4 = molecular target: T4, OTUD4 (UniProt Q01804)
T4 sequence (whole entry): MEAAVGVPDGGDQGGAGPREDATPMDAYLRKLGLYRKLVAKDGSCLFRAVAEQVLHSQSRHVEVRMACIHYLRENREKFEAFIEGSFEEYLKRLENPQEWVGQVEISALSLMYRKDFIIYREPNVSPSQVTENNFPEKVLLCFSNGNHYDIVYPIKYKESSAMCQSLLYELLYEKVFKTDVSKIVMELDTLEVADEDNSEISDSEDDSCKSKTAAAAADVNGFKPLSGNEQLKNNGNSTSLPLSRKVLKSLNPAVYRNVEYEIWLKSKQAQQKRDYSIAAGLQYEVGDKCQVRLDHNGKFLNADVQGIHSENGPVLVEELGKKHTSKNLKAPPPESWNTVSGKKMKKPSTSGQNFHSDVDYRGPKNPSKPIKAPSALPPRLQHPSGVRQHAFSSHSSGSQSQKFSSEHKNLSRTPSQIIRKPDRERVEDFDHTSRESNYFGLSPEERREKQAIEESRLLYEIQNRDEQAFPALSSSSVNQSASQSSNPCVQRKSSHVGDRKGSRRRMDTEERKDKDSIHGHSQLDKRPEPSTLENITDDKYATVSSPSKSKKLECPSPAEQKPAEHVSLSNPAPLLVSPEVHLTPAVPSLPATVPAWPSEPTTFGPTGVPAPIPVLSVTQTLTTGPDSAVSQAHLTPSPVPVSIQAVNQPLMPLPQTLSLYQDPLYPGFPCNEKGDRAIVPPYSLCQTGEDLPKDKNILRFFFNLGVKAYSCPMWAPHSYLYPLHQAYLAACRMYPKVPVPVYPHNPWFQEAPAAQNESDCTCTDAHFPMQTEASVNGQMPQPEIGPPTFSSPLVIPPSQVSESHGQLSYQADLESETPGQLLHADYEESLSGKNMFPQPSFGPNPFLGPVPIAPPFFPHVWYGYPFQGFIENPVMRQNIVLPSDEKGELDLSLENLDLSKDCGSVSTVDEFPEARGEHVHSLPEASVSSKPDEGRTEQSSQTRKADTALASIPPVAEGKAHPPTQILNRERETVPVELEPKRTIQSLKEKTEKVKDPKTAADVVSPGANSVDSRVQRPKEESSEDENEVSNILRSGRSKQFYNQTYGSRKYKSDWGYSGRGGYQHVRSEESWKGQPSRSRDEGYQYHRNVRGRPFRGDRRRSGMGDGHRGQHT
Summary of the method: as §1

OTUD5 = molecular target: T5, OTUD5 (UniProt Q96G74)
T5 sequence (whole entry): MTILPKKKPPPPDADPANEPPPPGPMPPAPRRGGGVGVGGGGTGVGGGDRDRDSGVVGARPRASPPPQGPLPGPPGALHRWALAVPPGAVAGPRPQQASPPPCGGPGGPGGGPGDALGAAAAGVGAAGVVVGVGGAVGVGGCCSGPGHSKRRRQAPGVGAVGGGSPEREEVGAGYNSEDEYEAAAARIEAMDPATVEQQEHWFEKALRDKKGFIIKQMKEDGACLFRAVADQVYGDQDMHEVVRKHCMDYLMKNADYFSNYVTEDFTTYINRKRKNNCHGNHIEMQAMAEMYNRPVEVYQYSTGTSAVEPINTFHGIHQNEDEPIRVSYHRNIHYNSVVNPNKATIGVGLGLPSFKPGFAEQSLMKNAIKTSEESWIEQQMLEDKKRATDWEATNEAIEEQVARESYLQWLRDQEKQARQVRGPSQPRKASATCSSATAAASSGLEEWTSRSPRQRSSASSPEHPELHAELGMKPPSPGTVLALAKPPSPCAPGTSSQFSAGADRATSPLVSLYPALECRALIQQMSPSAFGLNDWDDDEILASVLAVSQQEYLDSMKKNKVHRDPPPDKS
Summary of the method: as §1

O=C(CCl)N1CCC(c2noc3cc(F)ccc23)CC1
log2 ratio of Biotin-Ahx-Ub-VS probe labelling (ALG13): 0.141 | log2 ratio of Biotin-Ahx-Ub-VS probe labelling (ATXN3): -0.734 | log2 ratio of Biotin-Ahx-Ub-VS probe labelling (BAP1): -1.19 (active) | log2 ratio of Biotin-Ahx-Ub-VS probe labelling (EIF3F): -0.419 | log2 ratio of Biotin-Ahx-Ub-VS probe labelling (EIF3H): 0.209 | log2 ratio of Biotin-Ahx-Ub-VS probe labelling (FAM105A): -0.1 | log2 ratio of Biotin-Ahx-Ub-VS probe labelling (OTUB1): -0.253 | log2 ratio of Biotin-Ahx-Ub-VS probe labelling (OTUD4): -0.413 | log2 ratio of Biotin-Ahx-Ub-VS probe labelling (OTUD5): -0.644
